# In PubChem BioAssay:
# Active and inactive are the calls of the source. Unless noted, how the calls were made is not given here.
# Columns and labels:
# [1] = compounds binding Alexa647 anti-His antibody – biochemical, small-molecule microarray, 635 nm fluorescence, artefact control for SMM control protein annotation, primary screen (AID 1128); conditions: higher = more signal;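 further: score merges feature fluorescence with signal-to-noise for each printed compound spot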
# [2] = system: Human papillomavirus type 1a E7 protein (residues 1-88); assay: HPV1a E7 small-molecule binders, primary screen, biochemical, small-molecule microarray, residues 1-88, 635 nm (AID 1129); conditions: small-molecule microarray binding, fluorescence 635 nm; higher = more signal
# [3] = molecular target: Focal adhesion kinase 1 (Homo sapiens) (UniProt Q05397); assay: PTK2 protein binding on printed compound slides – biochemical, small-molecule microarray, 635/667 nm fluorescence, BSA, DTT, primary screen (AID 1130); conditions: 635 nm fluorescence, higher = more signal;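 further: composite of spot emission at 667 nm and signal to noise over triplicate slides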
# [4] = system: Fibrinogen (Alexa647-labelled); assay: Alexa647-fibrinogen binding to printed small molecules – biochemical, small-molecule microarray, 635/667 nm fluorescence, artefact control for SMM control-protein annotation, profiling panel (AID 1131); conditions: fibrinogen-A647 binding fluorescence, higher = more signal;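 further: z-score merges 667 nm fluorescence with per-spot signal-to-noise over triplicate slides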
# [5] = molecular target: Follistatin (Homo sapiens) (UniProt P19883); assay: FST protein binding to printed compounds – biochemical, small-molecule microarray, 635/667 nm fluorescence, primary screen (AID 1132); conditions: 635 nm fluorescence, higher = more signal
# [6] = molecular target: Fibroblast growth factor 2 (Homo sapiens) (UniProt P09038); assay: basic fibroblast growth factor binding to printed compounds – biochemical, small-molecule microarray, 635/667 nm fluorescence, primary screen (AID 1133); conditions: FGF2, fluorescence 635/667, higher = more signal
# [7] = JC-1 mitochondrial potential readout, lung cancer cells – cell-based, A549, JC-1 fluorescence, basal, 24 h, 100 nL, profiling panel (AID 1138); conditions: higher = more signal;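 further: A549 lung adenocarcinoma cells under basal conditions with no added stimulus; test concentration not given here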
# Lefty1 = Lefty1 protein binding to printed compounds – biochemical, small-molecule microarray, 635/667 nm fluorescence, primary screen (AID 1139); conditions: fluorescence 635/667, higher = more signal
# [8] = system: wheat germ agglutinin (Triticum aestivum), Alexa647-labelled; assay: Alexa647-WGA lectin binding to printed small molecules – biochemical, small-molecule microarray, 635/667 nm fluorescence, artefact control for SMM control-protein annotation, profiling panel (AID 1140); conditions: WGA-A647 binding, 635 nm fluorescence, higher = more signal;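 further: score merges 667 nm feature emission with signal to noise over triplicate slides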
# [9] = molecular target: Luciferin 4-monooxygenase (Photinus pyralis) (UniProt P08659); assay: inhibition of purified Photinus pyralis luciferase – biochemical, luminescence, purified enzyme, 2006 set, primary screen (AID 1141); conditions: purified firefly luciferase, SteadyGlo luminescence, 30 min; higher = more signal, called active from +8 up or from −8 down;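 further: cell-free assay with purified firefly luciferase at 100 ng per well in PBS; test concentration not given here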
# [10] = system: Wnt5a (protein binding on small-molecule microarray); assay: small molecules binding Wnt5a protein – biophysical, small-molecule microarray, 635/667 nm fluorescence, primary screen (AID 1142); conditions: 635 nm fluorescence, higher = more signal;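 further: fluorescence read at 667 nm with signal to noise per printed feature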
# [11] = ATP-based viability of Huh7 replicon cells – cell-based, CellTiter-Glo luminescence, basal, 48 h, cytotoxicity control for HCV replication inhibitor project, primary screen (AID 1143); conditions: higher = more signal, called active from +8 up or from −8 down;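 further: Huh7 hepatoma cells carrying a hepatitis C replication reporter with no stimulus; test concentration not given here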
# [12] = Pseudomonas biofilm growth suppression – PAO1 strain, BacTiter-Glo luminescence, LB-PBS, primary screen (AID 1144); conditions: P. aeruginosa PAO1 biofilm, 12 h, higher = more signal
# [13] = basal CRE-LacZ reporter activity in PC12 – cell-based, unstimulated, primary screen (AID 1145); conditions: no forskolin, luminescence, 4.5 h, higher = more signal, called active from +8 up or from −8 down
# [14] = forskolin-driven CRE-LacZ activity in PC12 – cell-based, CRE-LacZ reporter, forskolin-stimulated, primary screen (AID 1146); conditions: luminescence, 4.5 h, higher = more signal, called active from +8 up or from −8 down;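 further: PC12 cells with 6xCRE LacZ reporter stimulated by forskolin 10 µM; beta-galactosidase reporter signal reflecting CREB driven transcription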
# [15] = molecular target: Streptavidin (Streptomyces avidinii) (UniProt P22629); assay: compounds binding control protein streptavidin – biophysical, small-molecule microarray, 635/667 nm fluorescence, artefact control for SMM compound annotation, primary screen (AID 1147); conditions: higher = more signal;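 further: signal reflects streptavidin binding to arrayed compounds as a control protein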
# [16] = probe aInhba binding on compound microarray – biochemical, small-molecule microarray, 635/667 nm fluorescence, primary screen (AID 1148); conditions: higher = more signal;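 further: score merges 667nm spot fluorescence with signal-to-noise for antibody binding to printed compounds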
# Torsin-1A (Homo sapiens) [17] = molecular target: Torsin-1A (Homo sapiens) (UniProt O14656); assay: TOR1A wild-type binding on microarray – cell lysate, small-molecule microarray, lysate, 635/667 nm, primary screen (AID 1149); conditions: COS7 hTOR1A-WT lysate, 635 nm fluorescence, higher = more signal
# Torsin-1A (Homo sapiens) [18] = molecular target: Torsin-1A (Homo sapiens) (UniProt O14656); assay: torsin A mutant lysate binding on microarrays – cell lysate, small-molecule microarray, COS7 lysate, 635/667 nm fluorescence, primary screen (AID 1150); conditions: COS7 hTOR1A mutant lysate, 635 nm fluorescence, higher = more signal;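 further: score pools 667 nm emission and signal to noise measuring lysate protein binding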
# [19] = system: Sonic hedgehog protein (Shh); assay: Sonic hedgehog microarray binding compounds – biochemical, small-molecule microarray, 635/667 nm fluorescence, primary screen (AID 1151); conditions: 635 nm fluorescence, higher = more signal;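 further: Shh protein binding to compounds spotted on small-molecule microarray slides; score combines spot fluorescence intensity with signal-to-noise across triplicate slides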
# Sequence of Luciferin 4-monooxygenase (Photinus pyralis) (P08659 whole entry, looked up): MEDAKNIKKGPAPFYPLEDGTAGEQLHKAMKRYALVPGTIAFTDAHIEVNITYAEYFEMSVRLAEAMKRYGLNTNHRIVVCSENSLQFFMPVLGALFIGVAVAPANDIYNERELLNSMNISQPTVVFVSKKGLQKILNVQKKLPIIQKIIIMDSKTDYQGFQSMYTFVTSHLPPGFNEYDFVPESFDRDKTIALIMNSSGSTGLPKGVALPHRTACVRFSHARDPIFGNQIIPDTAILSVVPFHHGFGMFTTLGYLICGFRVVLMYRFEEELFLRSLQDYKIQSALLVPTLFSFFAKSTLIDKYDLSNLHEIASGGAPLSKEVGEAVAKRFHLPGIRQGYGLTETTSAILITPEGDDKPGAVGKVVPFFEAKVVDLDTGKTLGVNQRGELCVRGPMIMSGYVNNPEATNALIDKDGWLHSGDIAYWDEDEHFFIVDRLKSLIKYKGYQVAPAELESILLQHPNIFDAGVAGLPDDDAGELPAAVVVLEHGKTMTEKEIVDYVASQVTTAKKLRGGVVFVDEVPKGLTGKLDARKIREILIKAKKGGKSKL
# Sequence of Focal adhesion kinase 1 (Homo sapiens) (Q05397 whole entry, looked up): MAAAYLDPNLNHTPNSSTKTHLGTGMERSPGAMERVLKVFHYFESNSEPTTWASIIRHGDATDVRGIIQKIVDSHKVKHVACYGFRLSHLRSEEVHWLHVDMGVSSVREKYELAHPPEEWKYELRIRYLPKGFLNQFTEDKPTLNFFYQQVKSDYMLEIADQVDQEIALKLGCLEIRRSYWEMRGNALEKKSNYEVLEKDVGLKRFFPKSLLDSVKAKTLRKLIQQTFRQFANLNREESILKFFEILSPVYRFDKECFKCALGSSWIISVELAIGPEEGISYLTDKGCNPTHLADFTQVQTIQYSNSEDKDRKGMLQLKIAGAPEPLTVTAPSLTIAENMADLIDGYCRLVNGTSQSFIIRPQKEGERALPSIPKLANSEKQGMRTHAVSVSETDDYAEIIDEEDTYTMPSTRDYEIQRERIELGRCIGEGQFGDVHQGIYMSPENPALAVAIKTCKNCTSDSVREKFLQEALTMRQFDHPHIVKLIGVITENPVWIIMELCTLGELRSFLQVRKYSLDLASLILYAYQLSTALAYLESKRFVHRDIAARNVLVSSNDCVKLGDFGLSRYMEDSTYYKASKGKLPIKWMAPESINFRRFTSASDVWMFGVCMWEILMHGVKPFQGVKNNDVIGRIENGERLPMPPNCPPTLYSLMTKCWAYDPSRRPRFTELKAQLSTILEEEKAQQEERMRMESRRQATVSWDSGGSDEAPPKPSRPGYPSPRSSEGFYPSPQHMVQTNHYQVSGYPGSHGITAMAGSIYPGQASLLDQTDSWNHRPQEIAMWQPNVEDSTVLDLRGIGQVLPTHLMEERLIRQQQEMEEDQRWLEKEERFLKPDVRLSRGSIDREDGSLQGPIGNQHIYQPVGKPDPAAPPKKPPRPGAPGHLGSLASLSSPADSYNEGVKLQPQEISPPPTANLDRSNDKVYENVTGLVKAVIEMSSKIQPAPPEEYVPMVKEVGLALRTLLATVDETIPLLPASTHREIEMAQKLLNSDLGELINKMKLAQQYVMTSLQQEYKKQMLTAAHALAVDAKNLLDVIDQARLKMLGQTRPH
# Sequence of Streptavidin (Streptomyces avidinii) (P22629 whole entry, looked up): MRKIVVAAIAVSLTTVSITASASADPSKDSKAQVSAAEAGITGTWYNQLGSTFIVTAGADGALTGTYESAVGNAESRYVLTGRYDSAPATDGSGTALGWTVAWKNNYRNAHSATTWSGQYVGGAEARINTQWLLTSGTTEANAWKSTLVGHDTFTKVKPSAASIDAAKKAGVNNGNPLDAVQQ
# Sequence of Fibroblast growth factor 2 (Homo sapiens) (P09038 whole entry, looked up): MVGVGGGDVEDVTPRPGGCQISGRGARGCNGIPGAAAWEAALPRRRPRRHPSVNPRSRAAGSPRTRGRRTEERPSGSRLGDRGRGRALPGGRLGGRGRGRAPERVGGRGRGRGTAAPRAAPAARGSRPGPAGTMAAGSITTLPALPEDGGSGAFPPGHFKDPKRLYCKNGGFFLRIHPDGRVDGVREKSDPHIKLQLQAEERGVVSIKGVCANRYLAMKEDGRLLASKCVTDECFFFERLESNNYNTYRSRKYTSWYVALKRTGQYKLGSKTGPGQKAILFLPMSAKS
# Sequence of Torsin-1A (Homo sapiens) (O14656 whole entry, looked up): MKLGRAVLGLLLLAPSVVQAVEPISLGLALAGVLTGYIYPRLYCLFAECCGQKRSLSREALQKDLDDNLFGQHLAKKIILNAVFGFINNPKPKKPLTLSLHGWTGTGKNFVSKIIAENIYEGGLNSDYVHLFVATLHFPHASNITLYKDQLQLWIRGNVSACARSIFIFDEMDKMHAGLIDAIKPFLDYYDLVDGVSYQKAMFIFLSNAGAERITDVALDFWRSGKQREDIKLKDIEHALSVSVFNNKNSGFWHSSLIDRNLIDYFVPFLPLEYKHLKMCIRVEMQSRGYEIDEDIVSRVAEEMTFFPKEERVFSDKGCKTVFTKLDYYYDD
# Sequence of Follistatin (Homo sapiens) (P19883 whole entry, looked up): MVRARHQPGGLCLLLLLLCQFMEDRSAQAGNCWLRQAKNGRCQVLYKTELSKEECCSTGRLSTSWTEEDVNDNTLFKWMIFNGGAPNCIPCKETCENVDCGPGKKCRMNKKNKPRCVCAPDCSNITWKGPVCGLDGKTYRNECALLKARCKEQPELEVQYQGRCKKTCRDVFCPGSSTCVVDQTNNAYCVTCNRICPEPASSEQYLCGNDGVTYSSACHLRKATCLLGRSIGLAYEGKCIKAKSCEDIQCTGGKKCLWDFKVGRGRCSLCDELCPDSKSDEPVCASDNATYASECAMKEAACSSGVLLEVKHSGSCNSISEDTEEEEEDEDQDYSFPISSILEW
SMILES,composite z-score [1],composite z-score [2],composite z-score [3],composite z-score [4],composite z-score [5],composite z-score [6],z-score [7],composite z-score (Lefty1),composite z-score [8],z-score [9],composite z-score [10],z-score [11],z-score [12],z-score [13],z-score [14],composite z-score [15],composite z-score [16],composite z-score (Torsin-1A (Homo sapiens) [17]),composite z-score (Torsin-1A (Homo sapiens) [18]),composite z-score [19]
C=CC1c2cc(O)c(OC)cc2CCN1Cc1ccc([N+](=O)[O-])o1 (stereo not given),3,-0.354,-0.426,0.66,0.138,-0.0471,1.3,-0.807,1.39,-1.6 (inactive),0.17,-0.244 (inactive),1.47 (inactive),-0.321 (inactive),-0.625 (inactive),0.39,0.027,-0.17,0.745,-0.873
CN1C(=O)C2C(C1=O)C1C=C(CCCO)C2C(c2cccs2)N1Cc1cc2c(cc1Br)OCO2 (stereo not given),1.12,1.22,1.07,1.04,1.35,0.502,0.903,0.265,1.17,-1.48 (inactive),0.418,-1.8 (inactive),0.482 (inactive),-0.374 (inactive),-0.101 (inactive),2.27,0.233,1.5,1.95,0.162
COC(=O)[C@@]1(Cc2ccc(OC)cc2)[C@H]2c3cc(C(=O)N4CCCC4)n(Cc4cc(C)n(C)n4)c3C[C@H]2CN1C(=O)c1ccccc1,1.58,1.17,2.74,1.05,-0.326,-0.622,1.16,-0.801,1.33,0.769 (inactive),0.973,-0.434 (inactive),0.463 (inactive),-0.375 (inactive),0.543 (inactive),1.92,0.605,0.544,0.24,-0.319
O=C(NCC(O)CO)[C@@]1(CCS(=O)(=O)c2ccccc2)COC(c2ccc(OCCCO)cc2)=N1 (stereo not given in full),2.29,1.17,0.204,0.904,1.36,1.28,-0.583,-0.682,0.41,0.405 (inactive),0.556,-1.2 (inactive),0.063 (inactive),0.33 (inactive),0.0138 (inactive),0.985,0.228,1.13,1.91,-0.504
O=C1[C@@]23C=C(Br)[C@H](C[C@@H]2COC3)[C@@]12CO2,0.192,0.247,0.0493,0.161,0.397,0.423,-0.0605,0.414,0.0439,0.44 (inactive),0.731,0.762 (inactive),0.461 (inactive),-0.329 (inactive),2.56 (inactive),-0.129,-0.0986,0.283,0.276,0.497
